mHTT-CaM PPI inh – mutant huntingtin-calmodulin interaction inhibitors – biochemical, AlphaScreen, primary screen; P42858; AlphaScreen His-mHTT/GST-CaM binding, luminescence; inhibition, % at 15 µM; 3.6% of 190,000 active;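 note: 0% = both proteins with DMSO and 100% = one protein alone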
Pf apPOL block – Pf-apPOL inhibitors, biochemical, fluorescence; 0.25% of 210,000 active; Recombinant Pf-apPOL, molecular beacon fluorescence, 1.5 h; inhibition, % at 10 µM; Plasmodium falciparum apicoplast DNA polymerase (apPOL)
Numbers without * were called inactive. This is a sample that favours compounds with a hit; in the whole collection about 3.5% have one here. Cut-off read from the data, not from the text of the source: active = inhibition above about 50%; inactive = the rest.

What do the screens show for `Cc1sc2c(=O)n(CC3CC3)cnc2c1C(=O)NC1CCCCCC1`?
mHTT-CaM PPI inh: 17; Pf apPOL block: 2

Results for CCOc1ccc(-c2cc3n(n2)CCCN(C(C)=O)C3)cc1 ?
mHTT-CaM PPI inh: -5; Pf apPOL block: -20

What do the screens show for `CCN(CC)c1ccc(/C=C2/C(=O)N(c3ccc(Cl)c(C(=O)O)c3)N=C2C)cc1`?
mHTT-CaM PPI inh: 59*; Pf apPOL block: -2

How did Cc1ccc(O)c(C(=O)CC(=O)c2cccc(F)c2)c1 do in these assays?
mHTT-CaM PPI inh: 43; Pf apPOL block: -2

What do the screens show for `Cc1cccc(C2CC(c3ccc(F)cc3)Nc3nc(N)nn32)c1` (centres undefined)?
mHTT-CaM PPI inh: 7; Pf apPOL block: 0

How did Cc1c(Cl)c([N+](=O)[O-])nn1CCCC(=O)Nc1cc(Cl)ccc1O do in these assays?
mHTT-CaM PPI inh: 13; Pf apPOL block: -1

Results for N#CC1=C(N)SC(N)=C(C#N)C1c1ccc(Cl)cc1Cl ?
mHTT-CaM PPI inh: 8; Pf apPOL block: -8

Results for COc1cc(C=O)cc(Cl)c1OCc1cccc(F)c1 ?
mHTT-CaM PPI inh: -74; Pf apPOL block: -14

How did O=C(Nc1ccc2c(c1)OCCO2)c1ccnc(N2CCNC(c3ccccc3)C2)c1 (centres undefined) do in these assays?
mHTT-CaM PPI inh: 16; Pf apPOL block: 4

What do the screens show for `O=C(NCCCN1CCCC1)c1cc2cn(C3CC3)cc2s1`?
mHTT-CaM PPI inh: 99*; Pf apPOL block: 108*

Results for Cc1ccc(NC(=O)N2CCCC(CCC(=O)N3CCC(Cc4ccccc4)CC3)C2)cc1 (centres undefined) ?
mHTT-CaM PPI inh: 54*; Pf apPOL block: -8

Results for COc1cccc(-c2cn3ccn(-c4ccc(C)c(C)c4)c(=O)c3n2)c1 ?
mHTT-CaM PPI inh: -4; Pf apPOL block: -1

What do the screens show for `O=C(NCc1ccccn1)c1sc2ccccc2c1Cl`?
mHTT-CaM PPI inh: -3; Pf apPOL block: 0

Results for Oc1[nH]c(=S)sc1C=CC=CC=Nc1ccccc1 ?
mHTT-CaM PPI inh: 95*

Results for Nc1cccc(C(=O)Nc2cccc(S(=O)(=O)CCO)c2)c1 ?
mHTT-CaM PPI inh: 4; Pf apPOL block: -1

Results for CCCCC[C@@H](C)N1C[C@H](COCc2ccccc2)Oc2cc(N3CCC[C@@H]3CO)ccc2S1(=O)=O ?
mHTT-CaM PPI inh: 24; Pf apPOL block: -8

What do the screens show for `c1ccc(CCNc2ncnc3ccccc23)cc1`?
mHTT-CaM PPI inh: -5; Pf apPOL block: -9

How did CN(C)c1ccc(C(=O)N2CCc3cn(C)c4cccc(c34)C2)cc1 do in these assays?
mHTT-CaM PPI inh: 1; Pf apPOL block: -4

How did Cc1cccc(C2NC(=O)c3c(sc(C)c3C)N2)c1O (centres undefined) do in these assays?
mHTT-CaM PPI inh: 33; Pf apPOL block: 0

What do the screens show for `O=C1CCC(OCc2ccccc2)CCN1CC[C@@H](Sc1ccccc1)c1ccccc1` (some centres undefined)?
mHTT-CaM PPI inh: 80*; Pf apPOL block: 2

What do the screens show for `COc1ccc(-c2c(C)c3cc(OCc4ccccc4)ccc3oc2=O)cc1`?
mHTT-CaM PPI inh: -17; Pf apPOL block: -4

Results for O=C1CC(c2cccc(F)c2)Sc2nc3ccccc3n21 (centres undefined) ?
mHTT-CaM PPI inh: -2; Pf apPOL block: 0

Results for COc1ccc(C)cc1NC(=O)NCCC1CCN(S(=O)(=O)c2ccc(F)cc2)CC1 ?
mHTT-CaM PPI inh: 34; Pf apPOL block: -5

Results for Fc1ccccc1CN1CCc2nc(N3CCN(c4ccccc4)CC3)ncc2C1 ?
mHTT-CaM PPI inh: 34; Pf apPOL block: 4

How did CNC(=S)Nc1ccc2c(c1)CCCC2 do in these assays?
mHTT-CaM PPI inh: -1

Results for O=[N+]([O-])c1ccc2c(c1)C1C=CCC1C(C1CC=CCC1)N2 (centres undefined) ?
mHTT-CaM PPI inh: 39

Results for Cc1nc(Nc2ccc(F)cn2)sc1C(=O)N1CCc2ccccc2C1 ?
mHTT-CaM PPI inh: 65*; Pf apPOL block: -3

How did COc1ccc(C(CCN2CCCCC2)c2c(OC)cc(OC)c3c(-c4ccccc4)cc(=O)oc23)cc1 (centres undefined) do in these assays?
mHTT-CaM PPI inh: 99*; Pf apPOL block: -8

Results for COc1ccc(NC(=O)c2cc3cc4ccc(OC)cc4nc3s2)c(OC)c1 ?
mHTT-CaM PPI inh: 5; Pf apPOL block: -6

Results for CN(Cc1ccco1)C(=O)C1c2ccccc2CC(=O)N1Cc1ccccc1 (centres undefined) ?
mHTT-CaM PPI inh: 15; Pf apPOL block: 1

Results for CN(C)c1ccc(C2C(C#N)=C(N)N(c3ccc(Cl)cc3)C3=C2C(=O)CCC3)cc1 (centres undefined) ?
mHTT-CaM PPI inh: 99*; Pf apPOL block: -4

How did Cc1cccc(C=C2Oc3c(ccc(O)c3CN3CCN(C)CC3)C2=O)c1 do in these assays?
mHTT-CaM PPI inh: 7; Pf apPOL block: -19

Results for CSc1ccc(C(Nc2ccccn2)c2ccc3cccnc3c2O)cc1 (centres undefined) ?
mHTT-CaM PPI inh: 99*; Pf apPOL block: 2

What do the screens show for `CCn1cc2c(c1-c1ccc(OC)cc1)c(=O)n(C)c(=O)n2C`?
mHTT-CaM PPI inh: 3; Pf apPOL block: 54*

Results for O=C1NC(/C=C/c2ccccc2)Nc2sc3c(c21)CCCC3 (centres undefined) ?
mHTT-CaM PPI inh: 66*; Pf apPOL block: -5

How did COc1cc(CN2CCN(C=O)CC2)ccc1OCc1ccccc1 do in these assays?
mHTT-CaM PPI inh: -2; Pf apPOL block: 7

Results for O=C(CCc1cc2ccccc2[nH]c1=O)N1CCSCC1 ?
mHTT-CaM PPI inh: 100*; Pf apPOL block: -6

How did O=C(NNc1nc(-c2ccccc2)c2cc(Br)ccc2n1)C12CC3CC(CC(C3)C1)C2 do in these assays?
mHTT-CaM PPI inh: 2; Pf apPOL block: -5

Results for CCCOc1ccc(C2Nc3ccc4ncccc4c3C3=C2C(=O)CCC3)cc1 (centres undefined) ?
mHTT-CaM PPI inh: 58*; Pf apPOL block: 0

What do the screens show for `COc1ccc(N2CCN(S(=O)(=O)c3ccc(NC(C)=O)cc3)CC2)cc1`?
mHTT-CaM PPI inh: 2; Pf apPOL block: -5

What do the screens show for `O=C(CN1C(=O)C(c2ccccc2)=NC12CCCCC2)Nc1ccc(F)c(Cl)c1`?
mHTT-CaM PPI inh: 8; Pf apPOL block: -8

How did Cc1ccc(N=Cc2cc(Cl)cc([N+](=O)[O-])c2O)c(O)c1 do in these assays?
mHTT-CaM PPI inh: 56*; Pf apPOL block: -4

Results for CCNc1nc(-c2ccccc2)cs1 ?
Pf apPOL block: -12

Results for CC(C)C(=O)N(C)CC(=O)N1N=C(c2cccn2C)CC1c1ccc(Cl)cc1 (centres undefined) ?
mHTT-CaM PPI inh: 78*; Pf apPOL block: -7

What do the screens show for `O=c1oc2c(-c3ccccc3[N+](=O)[O-])cc(O)cc2s1`?
mHTT-CaM PPI inh: 61*; Pf apPOL block: 43
